Compounds without any hit were thinned out: in the full panel of roughly 83,000, 20% have a hit.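 Values shown are percent growth following 48 h exposure of cells in 96-well plates to a single concentration of compound; below 10 was considered active.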 A number with no mark means an inactive call. Calls of active or inactive are those of the source.
How the values were obtained:
Test in all cases: NCI-60 one-dose screen, 48 h (100 = growth as untreated, 0 = no growth, -100 = all killed)
Settings in all cases: 10 µM unless noted
SR leukemia = tested on: SR leukemia
RPMI-8226 leukemia = tested on: RPMI-8226 leukemia
OVCAR-8 ovarian = tested on: OVCAR-8 ovarian
OVCAR-5 ovarian = tested on: OVCAR-5 ovarian
OVCAR-4 ovarian = tested on: OVCAR-4 ovarian
IGROV1 ovarian = tested on: IGROV1 ovarian
OVCAR-3 ovarian = tested on: OVCAR-3 ovarian
HS 578T breast = tested on: HS 578T breast
NCI/ADR-RES ovarian = tested on: NCI/ADR-RES ovarian
BT-549 breast = tested on: BT-549 breast
MDA-MB-435 melanoma = tested on: MDA-MB-435 melanoma
SW-620 colon = tested on: SW-620 colon
MCF7 breast = tested on: MCF7 breast
HCT-116 colon = tested on: HCT-116 colon
HCC-2998 colon = tested on: HCC-2998 colon
KM12 colon = tested on: KM12 colon
SK-OV-3 ovarian = tested on: SK-OV-3 ovarian
T-47D breast = tested on: T-47D breast

SMILES | growth (SR leukemia) | growth (RPMI-8226 leukemia) | growth (OVCAR-8 ovarian) | growth (OVCAR-5 ovarian) | growth (OVCAR-4 ovarian) | growth (IGROV1 ovarian) | growth (OVCAR-3 ovarian) | growth (HS 578T breast) | growth (NCI/ADR-RES ovarian) | growth (BT-549 breast) | growth (MDA-MB-435 melanoma) | growth (SW-620 colon) | growth (MCF7 breast) | growth (HCT-116 colon) | growth (HCC-2998 colon) | growth (KM12 colon) | growth (SK-OV-3 ovarian) | growth (T-47D breast)
Cc1oc2nc[nH]c(=O)c2c1C(=O)/C=C/c1ccc(Cl)cc1 | -30.6% (active) | -14.1% (active) | 15.8% | 34.5% | 29.8% | 38.9% | 4.32% (active) | 60.5% | 10.4% | 20.2% | 6.74% (active) | 8.49% (active) | 15.4% | 13.7% | 83.1% | 13.6% | – | –
C=C1C(=O)O[C@H]2[C@H]1CC/C(COC(=O)NCc1cc(OC)cc(OC)c1)=C\CC[C@@]1(C)O[C@@H]21 | 3.61% (active) | 5.14% (active) | -9.79% (active) | 18.1% | 9.29% (active) | – | – | 37.1% | 63.4% | -5.77% (active) | -29.1% (active) | -50.5% (active) | 0.19% (active) | -60.4% (active) | 63.8% | 45.1% | 81.7% | -8.17% (active)
CCNC(=O)CCCCC(=O)c1c(C)[nH]c(/C=C2\N=C(c3ccc[nH]3)C=C2OC)c1C | 45.6% | 51.6% | -38.3% (active) | 66.3% | -59.4% (active) | – | -77.9% (active) | 54.9% | 15.4% | -36.1% (active) | -18.4% (active) | -65.4% (active) | -17.4% (active) | -100% (active) | 48.6% | -56.9% (active) | 57.7% | -46.3% (active)
CC(=O)/C=C/c1cc2cc(Cl)ccc2[nH]c1=O | 5.65% (active) | 54.5% | 92.2% | 95.3% | 90.5% | – | 84.7% | 89.7% | 100% | – | 94.2% | 80.4% | 30.5% | 48.1% | 95.2% | 60% | 88.7% | 50%
Cc1oc2nc[nH]c(=O)c2c1C(=O)/C=C/c1ccc(Cl)cc1Cl | 33% | 28.4% | 45.4% | 134% | 68.6% | 89.2% | 48.6% | 102% | 43% | 73.8% | 57.2% | 31.2% | 39% | 36.3% | 102% | 52.1% | – | –
CCN1C(=O)N(CC)C2C1NN=c1s/c(=C3\C(=O)N(C4CCCC4)c4ccccc43)c(=O)n12 (configuration not stated) | 0.0502% (active) | -0.279% (active) | 23% | 49.7% | 46.1% | 31.9% | -35.3% (active) | -7.85% (active) | -22.8% (active) | 20% | -42.8% (active) | 28.5% | 21.4% | 0.802% (active) | -16.7% (active) | 10.9% | – | –
NS(=O)(=O)c1ccc(CN2C(=O)c3cccc4cccc(c34)C2=O)cc1 | 104% | 87.2% | 91.9% | 89.6% | 119% | 105% | – | – | 98% | 96.2% | 114% | 104% | 93.9% | 92.7% | 107% | 99.1% | 101% | 78.1%
COc1ccc(/C=C/C(=O)/C=C/c2cc3ccc(Cl)cc3[nH]c2=O)cc1 | -0.34% (active) | 19.9% | 81.4% | 108% | 92.9% | – | 75.4% | 90.5% | 103% | 75.6% | 81.5% | 66.1% | 25.2% | -50.8% (active) | 93.1% | 72.5% | 91% | 67.3%
CCNC(=O)C1CCCN1C(=O)C(CCCN=C(N)N)NC(=O)C(CC(C)C)NC(=O)C(CC(C)C)NC(=O)C(Cc1ccc(O)cc1)NC(=O)C(CO)NC(=O)C(Cc1c[nH]c2ccccc12)NC(=O)C(Cc1cnc[nH]1)NC(=O)C1CCC(=O)N1 (configuration not stated) | 102% | 33.3% | 95.9% | 87.3% | 91.3% | – | 125% | 81.2% | 97.8% | 113% | 105% | 89.4% | 86.1% | 95.2% | 94.4% | 104% | 98.2% | 104%

Source: PubChem BioAssay (NCI)
